Experimental data reported in PubChem BioAssay (Tox21).
Inconclusive results are not listed. The source made the active and inactive calls. Unless noted, calls follow the shape of the dose curve; as a rule, active = well fitted curve in the direction sought with a large enough effect in the repeat runs; inconclusive = weak or mixed curves; inactive = no such curve, though single readings can be large; an effect the other way counts as inactive or inconclusive.

Legend:
[1] = qHTS assay for small molecule agonists of the p53 signaling pathway (AID 651631; calls by dose curve; also: nearly all actives have a fitted effect of over 15% in size)
Procedure, shortened: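 Testing took place in human colorectal HCT-116 cells with stable p53RE-driven beta-lactamase. After 16 h of compound exposure at 37 °C, a FRET substrate was added and fluorescence recorded 2 h later.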

[2] = qHTS assay for small molecules that induce genotoxicity in human embryonic kidney cells expressing luciferase-tagged ATAD5 (AID 651632); also: nearly all actives have a fitted effect of over 15% in size
Procedure, shortened: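 DMSO vehicle served as the control. HEK293T reporter cells, 16 hr at 37C, then 30 min Amplite at room temperature; ATAD5 induction is measured as luciferase activity.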

[3] = qHTS assay for small molecule agonists of the p53 signaling pathway - cell viability (AID 651633; calls by dose curve; also: series mostly up to about 83 µM; nearly all actives have a fitted effect of over 30% in size)
Procedure, shortened: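 Viability counter-read: CellTiter-Glo luminescence (30 min, room temperature) in the same p53RE-bla plates. These plates had been exposed to compounds for 16 h at 37 C.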

[4] = qHTS assay for small molecules that induce genotoxicity in human embryonic kidney cells expressing luciferase-tagged ATAD5 - cell viability (AID 651634; calls by dose curve; also: nearly all actives have a fitted effect of over 25% in size)
Procedure, shortened: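 Here HEK293T cells with the ATAD5 luciferase reporter are incubated with test compounds for 15.5 hr, and cytotoxicity is then gauged by measuring protease activity in live cells using fluorescence.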

[5] = qHTS assay for small molecule disruptors of the mitochondrial membrane potential - cell viability (AID 720634; calls by dose curve;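 also: human HepG2 liver cancer cells; series mostly up to about 83 µM; nearly all actives have a fitted effect of over 20% in size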)
Procedure, shortened: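 Viability of HepG2 cells is scored from ATP content by luminescence; cells are exposed to compound for 1 hr at 37 C and 5% CO2, then dosed with m-MPI dye before the CellTiter-Glo reagent.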

[6] = qHTS assay to test for compound auto fluorescence at 590 nm (red) in HepG2 cells (AID 720674)
Procedure, shortened: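 1 hr compound incubation on HepG2 cells, 37 C, 5% CO2; plate read ex 540 nm / em 590 nm; intensities reported as Rose Bengal sodium equivalents.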

[7] = qHTS assay to test for compound auto fluorescence at 535 nm (green) in HepG2 cells (AID 720675)
[8] = qHTS assay to test for compound auto fluorescence at 460 nm (blue) in HEK293 cells (AID 720678)
Procedure, shortened: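 Cells were seeded and left to adhere for 4-5 hr at 37C. Compounds were then pin-transferred. After an overnight incubation at 37C under 5% CO2, intrinsic fluorescence at 405/460 nm was measured and referenced to triamterene.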

[9] = qHTS assay to test for compound auto fluorescence at 590 nm (red) in HEK293 cells (AID 720679)
Procedure, shortened: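 Each well held 2,000 HEK293 cells in medium containing 10% dialyzed FBS. Following 4-5 hr attachment at 37C, 23 nL test compound or DMSO was added; plates sat overnight, and red fluorescence (540/590nm) was recorded.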

[10] = qHTS assay to test for compound auto fluorescence at 535 nm (green) in HEK293 cells (AID 720680)
[11] = qHTS assay to test for compound auto fluorescence at 460 nm (blue) in HEK293 cell free culture (AID 720681)
Procedure, shortened: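 Blue fluorescence (Ex 405/Em 460 nm, triamterene-equivalent) was read immediately after pin transfer of compound or DMSO into medium (DMEM, 10% FBS) without cells.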

[12] = qHTS assay to test for compound auto fluorescence at 590 nm (red) in HEK293 cell free culture (AID 720683)
Procedure, shortened: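 Red-channel autofluorescence of compounds in culture medium (DMEM, 10% FBS), no cells, measured at 540/590 nm. Rose Bengal sodium is the reference fluorophore for equivalence.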

[13] = qHTS assay to test for compound auto fluorescence at 590 nm (red) in HepG2 cell free culture (AID 720684)
Procedure, shortened: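 Cell-free; medium MEM + 10% FBS; compound or DMSO added by pintool; read Ex 540/Em 590 nm; Rose Bengal sodium as red reference fluorophore.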

[14] = qHTS assay to test for compound auto fluorescence at 460 nm (blue) in HepG2 cell free culture (AID 720685)
Procedure, shortened: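 Cell-free plates of MEM plus 10% FBS received 23 nL compound or DMSO vehicle; blue-channel (405/460 nm) intensity scored against triamterene as reference fluorophore.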

[15] = qHTS assay to test for compound auto fluorescence at 535 nm (green) in HepG2 cell free culture (AID 720686)
[16] = qHTS assay to test for compound auto fluorescence at 460 nm (blue) in HepG2 cells (AID 720687)
Procedure, shortened: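 Blue-channel autofluorescence (Ex/Em 405/460 nm, triamterene-equivalent) was measured after 1 hr compound exposure at 37 C, 5% CO2. Cells were HepG2, plated overnight at 37 C in MEM plus 10% FBS.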

[17] = molecular target: Glucocorticoid receptor (Homo sapiens) (UniProt P04150); assay: qHTS assay to identify small molecule agonists of the glucocorticoid receptor (GR) signaling pathway (AID 720691; active = well fitted activation curve with a large enough effect in the signal ratio in the repeat runs, not every such curve was filed as active; the % refers to the signal ratio)
Sequence of Glucocorticoid receptor (Homo sapiens) (P04150 whole entry, looked up): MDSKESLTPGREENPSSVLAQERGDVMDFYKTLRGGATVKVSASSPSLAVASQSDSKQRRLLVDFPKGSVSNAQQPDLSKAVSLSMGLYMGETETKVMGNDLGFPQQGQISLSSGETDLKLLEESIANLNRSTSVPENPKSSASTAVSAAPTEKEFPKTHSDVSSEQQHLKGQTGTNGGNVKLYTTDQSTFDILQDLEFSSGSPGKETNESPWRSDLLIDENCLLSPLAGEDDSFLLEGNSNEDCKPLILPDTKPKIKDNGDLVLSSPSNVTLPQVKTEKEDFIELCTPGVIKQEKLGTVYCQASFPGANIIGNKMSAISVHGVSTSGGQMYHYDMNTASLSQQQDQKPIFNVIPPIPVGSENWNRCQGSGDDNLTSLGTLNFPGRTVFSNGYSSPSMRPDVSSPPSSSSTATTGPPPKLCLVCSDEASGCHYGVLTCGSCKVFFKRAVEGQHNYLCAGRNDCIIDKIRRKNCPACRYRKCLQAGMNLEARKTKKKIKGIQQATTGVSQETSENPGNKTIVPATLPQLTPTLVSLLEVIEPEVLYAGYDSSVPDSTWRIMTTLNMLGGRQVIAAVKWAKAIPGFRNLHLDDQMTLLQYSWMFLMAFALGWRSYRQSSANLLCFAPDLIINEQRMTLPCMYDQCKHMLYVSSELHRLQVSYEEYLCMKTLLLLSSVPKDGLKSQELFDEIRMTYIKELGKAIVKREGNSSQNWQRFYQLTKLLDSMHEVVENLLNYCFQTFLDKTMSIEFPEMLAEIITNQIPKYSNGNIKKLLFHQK
Procedure, shortened: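 Compounds in DMSO, alongside positive controls, were added to GR-bla HeLa reporter cells and incubated 18 h at 37 C; GRE-driven beta-lactamase was detected by fluorescence after 2 h with FRET substrate at room temperature.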

[18] = molecular target: Glucocorticoid receptor (Homo sapiens) (UniProt P04150); assay: qHTS assay to identify small molecule antagonists of the glucocorticoid receptor (GR) signaling pathway (AID 720692; active = well fitted inhibition curve with a large enough effect in the signal ratio in the repeat runs, not every such curve was filed as active; the % refers to the signal ratio)
Procedure, shortened: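 In a 1536-well cell format, compounds were added 4 h after seeding GR-bla HeLa cells, together with dexamethasone at 5 nM final; reporter activity was measured by FRET-substrate fluorescence following 18 h at 37 C.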

[19] = qHTS assay to test for compound auto fluorescence at 535 nm (green) in HEK293 cell free culture (AID 720682)
Procedure, shortened: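 DMEM + 10% FBS, cell-free; cpd or DMSO pinned in; Ex485/Em535 read; output as fluorescein-equivalent signal.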
% is scaled to controls: 0 for no effect and ±100 for the full control effect.

CCC(=O)c1cccc(Cl)c1
inactive: Potency [1] | Potency [2] | Potency [3] | Potency [4] | Potency [5] | outcome [6] | outcome [7] | Potency [8] | outcome [9] | outcome [10] | Potency [11] | outcome [12] | outcome [13] | Potency [14] | outcome [15] | Potency [16] | Potency [17] | Potency [18]

CC(=O)OC(C)(C)C
inactive: Potency [1] | Potency [2] | Potency [3] | Potency [4] | Potency [5] | outcome [6] | outcome [7] | outcome [9] | outcome [10] | Potency [11] | outcome [19] | outcome [12] | outcome [13] | Potency [14] | outcome [15] | Potency [16]

CCCCCCC(=O)OCC
inactive: Potency [1] | Potency [2] | Potency [3] | Potency [4] | Potency [5] | outcome [6] | outcome [7] | outcome [9] | outcome [10] | Potency [11] | outcome [19] | outcome [12] | outcome [13] | Potency [14] | outcome [15] | Potency [16]

CCCCCOC(=O)Nc1nc(=O)n([C@@H]2O[C@H](C)[C@@H](O)[C@H]2O)cc1F
inactive: Potency [1] | Potency [2] | Potency [3] | Potency [4] | Potency [5] | outcome [6] | outcome [7] | Potency [8] | outcome [9] | outcome [10] | Potency [11] | outcome [19] | outcome [12] | Potency [14] | outcome [15] | Potency [16]

CCc1cc(S(=O)(=O)O)c2cc(C(C)C)cccc1-2
inactive: Potency [1] | Potency [2] | Potency [3] | Potency [4] | Potency [5] | outcome [6] | outcome [7] | Potency [8] | outcome [9] | outcome [10] | Potency [11] | outcome [19] | outcome [12] | outcome [13] | Potency [14] | outcome [15] | Potency [16] | Potency [17] | Potency [18]

CCCC(C)CO (stereo unspecified)
inactive: Potency [1] | Potency [2] | Potency [3] | Potency [4] | Potency [5] | outcome [6] | outcome [7] | Potency [8] | outcome [9] | outcome [10] | Potency [11] | outcome [19] | outcome [12] | outcome [13] | Potency [14] | outcome [15] | Potency [16] | Potency [17] | Potency [18]

Cc1ncc(CSSCc2cnc(C)c(O)c2CO)c(CO)c1O
inactive: Potency [1] | Potency [2] | Potency [3] | Potency [4] | Potency [5] | outcome [6] | outcome [7] | Potency [8] | outcome [9] | outcome [10] | Potency [11] | outcome [19] | outcome [12] | outcome [13] | Potency [14] | outcome [15] | Potency [16] | Potency [17] | Potency [18]

COc1cc(CCC(C)=O)ccc1O
inactive: Potency [1] | Potency [2] | Potency [3] | Potency [4] | Potency [5] | outcome [6] | outcome [7] | Potency [8] | outcome [9] | outcome [10] | Potency [11] | outcome [19] | outcome [12] | outcome [13] | Potency [14] | outcome [15] | Potency [16] | Potency [17] | Potency [18]

Oc1cc(O)c2c(c1)O[C@H](c1ccc(O)c(O)c1)[C@H](O)C2
inactive: Potency [1] | Potency [2] | Potency [3] | Potency [4] | Potency [5] | outcome [6] | outcome [7] | Potency [8] | outcome [9] | outcome [10] | Potency [11] | outcome [12] | outcome [13] | Potency [14] | outcome [15] | Potency [16] | Potency [18]

OCc1ccccn1
inactive: Potency [1] | Potency [2] | Potency [3] | Potency [4] | Potency [5] | outcome [6] | outcome [7] | Potency [8] | outcome [9] | outcome [10] | Potency [11] | outcome [19] | outcome [12] | outcome [13] | Potency [14] | outcome [15] | Potency [16] | Potency [17] | Potency [18]

COc1cccc(OC)c1
inactive: Potency [1] | Potency [2] | Potency [3] | Potency [4] | Potency [5] | outcome [6] | outcome [7] | Potency [8] | outcome [9] | outcome [10] | Potency [11] | outcome [19] | outcome [12] | Potency [14] | outcome [15] | Potency [16] | Potency [17] | Potency [18]

O=C(O)/C=C/c1ccc(Cn2ccnc2)cc1
inactive: Potency [1] | Potency [2] | Potency [3] | Potency [4] | Potency [5] | fluorescence, relative to Rose Bengal [6] 0.61% [at 18.6 µM] | fluorescence, % of fluorescein control [7] 0.0058% [at 18.6 µM] | fluorescence, % of triamterene [8] -0.0046% [at 18.6 µM] | fluorescence, % of fluorescent control [9] -0.336% [at 18.6 µM] | fluorescence, % of fluorescein [10] -0.0116% [at 18.6 µM] | fluorescence, % of fluorescent control [11] 0.209% [at 18.6 µM] | activity change [19] 0.0066% [at 18.6 µM] | fluorescence, % of fluorescent control [12] -0.0715% [at 18.6 µM] | fluorescence, % of Rose Bengal [13] -0.307% [at 18.6 µM] | fluorescence, % of fluorescent control [14] -0.0401% [at 18.6 µM] | fluorescence, % of fluorescein control [15] -0.0119% [at 18.6 µM] | fluorescence, % of fluorescent control [16] 0.143% [at 18.6 µM] | Potency [17] | Potency [18]

CCN1CCCC1CNC(=O)c1cc(S(N)(=O)=O)ccc1OC (stereo unspecified)
inactive: Potency [1] | Potency [2] | Potency [3] | Potency [4] | Potency [5] | outcome [6] | outcome [7] | Potency [8] | outcome [9] | outcome [10] | Potency [11] | outcome [19] | outcome [12] | Potency [14] | outcome [15] | Potency [16] | Potency [17]

COCCOC(=O)CC#N
inactive: Potency [1] | Potency [2] | Potency [3] | Potency [4] | Potency [5] | outcome [6] | outcome [7] | Potency [8] | outcome [9] | outcome [10] | Potency [11] | outcome [19] | outcome [12] | outcome [13] | Potency [14] | outcome [15] | Potency [16] | Potency [17]

N#CC1(O)CCCCC1
inactive: Potency [1] | Potency [2] | Potency [3] | Potency [4] | Potency [5] | outcome [6] | outcome [7] | Potency [8] | outcome [9] | outcome [10] | Potency [11] | outcome [12] | outcome [13] | Potency [14] | outcome [15] | Potency [16]
